SARS PLpro yeast-1: blocks SARS-CoV papain-like protease in a yeast assay. S. cerevisiae expressing SARS-CoV PLpro, growth rescue. Potency, µM (top dose mostly 32.9 µM), hits mostly activators. 0.19% of 330,000 active. AID 485353; calls by dose curve; also: nearly all actives have a fitted effect of over 55% in size
Sm TGR block: inhibitors of Schistosoma mansoni thioredoxin glutathione reductase; Q962Y6; purified TGR, DTNB reduction, TNB absorbance 405 nm; Potency, µM (top dose mostly 114 µM), usual class: inhibitors; 3% of 360,000 active; AID 485364; active = well fitted inhibition curve with a large enough effect; inconclusive = small, poorly fitted or top-dose-only effect; inactive = no such curve, though single readings can be large or run the other way; also: nearly all actives have a fitted effect of over 60% in size
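TGR 20 nM + NADPH 100 uM (dispensed conc.), cpd preinc 15 min RT; start with NADPH (500 uM addition) then DTNB (15 mM addition). Kinetic TNB absorbance, 405 nm filter. Four-parameter Hill fit across titration.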
SARS PLpro yeast-2: Validates SARS-CoV PLpro inhibitor hits in yeast; shares compounds with SARS PLpro yeast-1; yeast expressing SARS-CoV PLpro, growth phenotype rescue; calls only; 19% of 1,000 active; AID 652038; call rule not given here
A number is an active result; – = inactive; ? = inconclusive; · = no result shown; + = active, no number; [ ] = dose if it differs, or a comment. Compounds with a hit are over-represented: about 3% of the library has one in this group of screens.

SMILES	SARS PLpro yeast-1	Sm TGR block	SARS PLpro yeast-2
CCOc1ccc(-n2nc3ccc(NC(=O)COc4ccccc4C)cc3n2)cc1	·	–	·
Cc1cc(C)c2c(NC(=O)CCl)nn(C)c2n1	11µM	32µM	+
O=C1c2ccccc2C(Nc2cccc(C(F)(F)F)c2)N1Cc1ccco1 (centres undefined)	–	–	·
CC(=O)c1ccc(NC(=O)Cn2cnc3nc4c(cc3c2=O)CC(C)CC4)cc1 (centres undefined)	·	–	·
COc1ccc([C@]23Cc4cc(OC)c(OC)cc4C(O2)c2c(cc(C)n(Cc4ccccc4)c2=O)O3)cc1	–[6.58 µM]	?	·
COc1cc(Cl)c(C)cc1Nc1nc2ccccc2nc1NS(=O)(=O)c1ccccc1	·	–	·
CC(C)c1ccc(NC(=O)c2ccc3c(c2)CCCN3S(C)(=O)=O)cc1	·	–	·
Cc1ccc(NC(=O)CSc2nnc(COc3ccc(Cl)cc3)o2)cc1	·	–	·
COc1ccc(S(=O)(=O)NCC(c2ccc(N(C)C)cc2)N2CCCC2)cc1F (centres undefined)	·	–	·
COc1cc(/C=N/NC(=O)c2cnccn2)ccc1O	3.55µM	–	–
Cc1ccc(-n2ncc(C(=O)NCCN3CCc4ccccc4C3)c2C2CCN(C(=O)OC(C)(C)C)CC2)cc1	·	–	·
C/C(=N\NC(=O)CN1CCN(S(=O)(=O)c2ccc(C)cc2)CC1)c1cccnc1	3.16µM	–	–
Cc1ccc(N2CN(Cc3ccco3)CNC2=S)c(C)c1	?	–	?
COc1ccc(/C=C/C(=O)NCc2cn(C)nc2C)cc1COc1ccc(Br)cc1	?	–	–
CC(=O)N1CCCc2cc(S(=O)(=O)N3CCC(C(=O)NCc4ccc(N(C)C)cc4)CC3)ccc21	·	–	·
Cc1cc(NC(=O)c2ccc(-c3ccc(Br)cc3)o2)cc(-c2nc3ncccc3o2)c1O	·	–	·
CCCN(CCC)CCCNC(=S)Nc1ccc2nc(N3CCN(C)CC3)cc(C)c2c1	–	–	·
Cc1cc(Nc2ccc(F)cc2)n2c(nc3ccccc32)c1C#N	·	–	·
CC(C)c1nnc(NC(=O)c2nc(SCc3ccc(F)cc3)ncc2Cl)s1	·	–	·
c1ccc2nc(N3CCCC3)c(N3CCCC3)nc2c1	–	–	·
OCCC1CN(Cc2ccccc2O)CCN1CCCc1ccccc1 (centres undefined)	?	–	·
COc1cc(NC(=S)NCc2ccc(S(N)(=O)=O)cc2)c(OC)cc1Cl	?	–	–
O=C1c2ccc(-c3ccc(F)cc3OCc3ccccc3)cc2S(=O)(=O)c2cccc(C(=O)N3CCN(c4ncc(Br)cn4)CC3)c21	–	·	·
CCOC(=O)N1CCC(N2Cc3cccc(C(=O)N4CCN(C5CCCCC5)CC4)c3C2=O)CC1	20µM	–	–
CCC1Oc2ccc(Cl)cc2N(CC(=O)NCCc2ccc(Cl)cc2)C1=O (centres undefined)	·	–	·
SMILES	SARS PLpro yeast-1	Sm TGR block	SARS PLpro yeast-2
CC(=O)c1ccc(NC(=O)Cn2c3ncccc3c(=O)n2-c2ccc(C)cc2)cc1	·	–	·
CCN1CCCC1CN(Cc1cc2c(C)cc(C)cc2[nH]c1=O)C(=O)NC1CCCCC1 (centres undefined)	?	–	–
COc1ccc(CC(=O)NC2CC(=O)N(c3ccc(C)c(C)c3)C2)cc1OC (centres undefined)	·	–	·
Cc1ccc(CNC(=O)C2CCN(c3nc4ccc(C)cc4[nH]3)CC2)cc1	·	–	·
CCN1CCN(C(=O)c2cnn(-c3ccc(F)cc3F)c2C2CCN(C(=O)OC(C)(C)C)CC2)CC1	·	–	·
CC(=O)c1cccc(NC(=O)CSc2ccc(-c3ccccn3)nn2)c1	?	–	+
C[n+]1cn(/N=C/c2ccccc2)c2ccccc21	?	–	–
CN(C)c1ccc(/C=N/N2CCN(Cc3ccccc3Cl)CC2)cc1	–	–	·
Cc1ccc([N+](=O)[O-])cc1NC(=S)NC(=O)CC(C)(C)C	–	–	·
O=C(Cc1cc(=O)[nH]c(=O)[nH]1)N1CCN(C(=O)c2ccco2)CC1	1.8µM	–	–
CCn1nc(C)c(CCN(C)C(=O)Nc2ccc(C)c(Cl)c2)c1C	·	–	·
Cc1occc1C(=O)N/N=C/c1ccc(Cl)c([N+](=O)[O-])c1	?	–	?
CCOn1c(=O)c(-c2cccc([N+](=O)[O-])c2)[n+]([O-])c2ccccc21	–	–	·
CNC[C@H]1Oc2c(NS(=O)(=O)c3ccccc3)cccc2C(=O)N([C@H](C)CO)C[C@@H]1C	10µM	·	–
N/C(Cc1ccc(Cl)cc1Cl)=N\OC(=O)c1ccc(Br)o1	–	–	·
O=C(O)c1ccc(-c2nc(-c3ccc(Cl)c(Cl)c3)cs2)cc1	–	?	·
CN(C)S(=O)(=O)c1ccc(C(=O)NCc2ccc3[nH]c4c(c3c2)CCCC4)cc1	3.5µM	–	+
Cc1ccc(-c2nc3ccccc3[nH]2)cc1NC(=O)c1ccc2c(c1)OCO2	–	–	·
O=C(CNCCCO)Nc1cc(C(F)(F)F)cc(NC(=O)CNCCCO)c1Cl	?	–	–
O=C(Nc1ccc(F)cc1)c1ccccc1	?	–	–
Cc1ccc2onc(CNC(=O)Nc3ccccc3C#N)c2c1	·	–	·
Cc1ccc(-c2nc3ccccn3c2NC(=O)c2ccco2)cc1	?	–	–
CC(C)CCNC(=O)CN1C(=O)CSc2ccc(S(=O)(=O)N3CCCCC3)cc21	·	–	·
COc1cccc(/C=C/C2=CC(C)(C)NC(=S)N2)c1	–	·	·
CCOc1ccc(C(=O)Nc2ccc(NC(=O)c3cccs3)cc2)cc1[N+](=O)[O-]	3.98µM	–	+
SMILES	SARS PLpro yeast-1	Sm TGR block	SARS PLpro yeast-2
CNC(=O)Oc1cccc(-c2cn3cc(OC(=O)NC)ccc3n2)c1	11.2µM	–	+
CC(C)CCNC(=O)C(c1ccc(O)cc1)N(Cc1cccs1)C(=O)C1COc2ccccc2O1 (centres undefined)	–	–	·
COc1cc2c(cc1OC)C1OC(c3ccsc3)(C2)Oc2cc(C)oc(=O)c21 (centres undefined)	–[6.58 µM]	?	·
CCNC(=O)c1c(NC(=O)c2nc(S(=O)(=O)CC)ncc2Cl)sc2c1CCCC2	·	–	·
COc1ccc(OCC(=O)NC2CC(=O)N(c3cccc(OC)c3)C2)cc1 (centres undefined)	·	–	·
CC(C)c1ccc(C(=O)Nc2cc(-c3ccccc3F)nn2-c2ccccc2)cc1	·	–	·
Cc1ccc2c(c1)/C(=C/c1ccco1)C(=O)N2	–	?	·
Cc1cc(C)cc(NC(=S)Nc2ccccn2)c1	3.2µM	?	+
O=C(CCC(=O)N1Cc2ccccc2Oc2ncccc21)NCc1cccc(Cl)c1	·	–	·
CCc1ccccc1NC(=O)c1ccc(-n2c(C)ccc2C)cc1	–	?	·
Cc1ccc(NC(=O)CN2C(=O)N/C(=C/c3ccc(C)s3)C2=O)cc1	–	–	·
O=C(NCc1ccccc1Cl)c1ccc2oc(=O)n(Cc3ccccc3)c2c1	·	–	·
N#CCSc1nc2ccccc2c(=O)n1CCCC(=O)NCc1ccco1	–	–	·
COc1ccc(CNc2nc(-c3ccco3)nn2C(=O)c2ccccc2Cl)cc1	·	–	·
Oc1ccc(/C=N/Nc2cc(N3CCCC3)nc(N3CCCC3)n2)cc1O	?	–	–
CC(C)N(Cc1ccccc1)C(=O)CN1C(=O)CSc2ccc(S(=O)(=O)N3CCCC3)cc21	·	–	·
COc1cc(N/N=C/c2ccccc2O)ncn1	8.91µM	–	?
COc1ccc(NC(=O)N(C)C[C@H]2Oc3c(NC(=O)C4CC4)cccc3C(=O)N([C@H](C)CO)C[C@@H]2C)cc1	?	·	–
C[C@]12c3[nH]c4cc(-c5ccco5)ccc4c3CCN1C(=O)[C@@H](CC(=O)NCCCn1ccnc1)C[C@@H]2C(=O)N1CCOCC1	?	·	–
Cc1nn2c(=O)cc(COC(=O)COc3ccc(F)cc3)nc2s1	·	–	·
Cc1ccc(NC(=O)CSc2ncccc2C(=O)Oc2cccc([N+](=O)[O-])c2)cc1Cl	?	–	–
CCOC(=O)N1C(=O)[C@@](CC)(c2ccccc2)N1C(=O)OCC	–	?	·
CCOc1ccccc1NC(=O)Nc1nnc(N2CCCC(C)C2)s1 (centres undefined)	·	–	·
COc1ccc(C)cc1NC(=O)Nc1nnc(N2CCCCC2)s1	·	–	·

Compound activity (PubChem BioAssay)
